Experimental data from paper PMC7862700, “An all-to-all approach to the identification of sequence-specific readers for epigenetic DNA modifications on cytosine”.

What was measured:
Assay in all cases: DAPPL (digital affinity profiling via proximity ligation, sequencing); 10 mM Tris-HCl pH 7.5, 50 mM NaCl, 1 mM DTT, 4% glycerol, room temperature, 30 min; GST-TFs on glutathione beads, 16-mer random dsDNA library, 0.1% formaldehyde crosslink after washing; high values mean tight binding
Conditions in all cases: protein: recombinant; tags: N-terminal GST; dsDNA, one strand shown
ETV1 = ETV1 (Homo sapiens, UniProt P50549 1-477)
In short: (§1)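 Binding signal is each hexamer's read frequency for a factor divided by its frequency in the tag-only sample. The factors were GST-fused human transcription factors from yeast, captured on glutathione beads, DNA-barcoded and pooled with that sample. Pools were incubated with 200 nmole of a random double-stranded 16-mer DNA library in Tris/NaCl/DTT/glycerol buffer at room temperature for 30 min, then washed, crosslinked with 0.1% formaldehyde, proximity-ligated with BsaI/T4 ligase (1 h, 37 °C), PCR-amplified and sequenced on an Illumina NextSeq500.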

ERF = target: T1, ERF (Homo sapiens, UniProt P50548 1-548)
T1 sequence: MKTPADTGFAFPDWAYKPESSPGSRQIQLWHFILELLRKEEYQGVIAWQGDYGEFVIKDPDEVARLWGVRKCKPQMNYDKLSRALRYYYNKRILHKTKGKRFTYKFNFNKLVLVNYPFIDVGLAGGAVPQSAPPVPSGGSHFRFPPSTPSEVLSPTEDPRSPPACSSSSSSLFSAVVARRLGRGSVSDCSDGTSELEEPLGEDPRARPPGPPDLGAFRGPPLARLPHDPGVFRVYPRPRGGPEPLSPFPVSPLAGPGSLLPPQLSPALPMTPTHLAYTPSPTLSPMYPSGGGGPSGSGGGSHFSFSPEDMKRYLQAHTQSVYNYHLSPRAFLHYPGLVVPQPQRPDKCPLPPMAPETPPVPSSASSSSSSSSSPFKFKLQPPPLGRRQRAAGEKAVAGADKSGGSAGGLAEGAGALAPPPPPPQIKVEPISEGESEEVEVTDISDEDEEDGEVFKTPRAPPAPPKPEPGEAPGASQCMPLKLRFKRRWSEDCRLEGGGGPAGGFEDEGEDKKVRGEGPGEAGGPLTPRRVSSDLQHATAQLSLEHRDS
In short: as §1

ETV3L = target: T2, ETV3L (Homo sapiens, UniProt Q6ZN32 1-361)
T2 sequence: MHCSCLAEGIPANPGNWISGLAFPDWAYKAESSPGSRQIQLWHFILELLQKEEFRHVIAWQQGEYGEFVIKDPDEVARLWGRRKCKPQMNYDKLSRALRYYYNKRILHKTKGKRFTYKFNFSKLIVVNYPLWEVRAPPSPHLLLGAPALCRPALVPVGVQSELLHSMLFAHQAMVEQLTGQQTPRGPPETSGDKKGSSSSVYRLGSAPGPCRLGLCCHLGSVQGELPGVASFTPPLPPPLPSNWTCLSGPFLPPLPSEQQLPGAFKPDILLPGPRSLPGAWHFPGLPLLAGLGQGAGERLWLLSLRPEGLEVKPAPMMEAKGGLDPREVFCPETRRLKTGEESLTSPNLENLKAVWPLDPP
In short: as §1

ETS2 = target: T3, ETS2 (Homo sapiens, UniProt P15036 1-469)
T3 sequence: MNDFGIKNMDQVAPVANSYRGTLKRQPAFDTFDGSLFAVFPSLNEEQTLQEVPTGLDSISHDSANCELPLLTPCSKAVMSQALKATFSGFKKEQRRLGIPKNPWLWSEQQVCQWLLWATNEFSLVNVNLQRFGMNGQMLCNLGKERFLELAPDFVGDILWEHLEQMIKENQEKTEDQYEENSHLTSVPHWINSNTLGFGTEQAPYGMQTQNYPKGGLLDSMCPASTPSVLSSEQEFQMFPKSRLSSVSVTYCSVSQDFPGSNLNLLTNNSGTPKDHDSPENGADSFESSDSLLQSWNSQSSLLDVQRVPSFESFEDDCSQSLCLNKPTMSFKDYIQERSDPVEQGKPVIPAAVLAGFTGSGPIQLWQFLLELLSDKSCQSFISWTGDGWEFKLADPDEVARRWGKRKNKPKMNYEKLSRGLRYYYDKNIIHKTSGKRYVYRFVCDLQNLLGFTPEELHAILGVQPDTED
In short: as §1

SPDEF = target: T4, SPDEF (Homo sapiens, UniProt O95238 1-335)
T4 sequence: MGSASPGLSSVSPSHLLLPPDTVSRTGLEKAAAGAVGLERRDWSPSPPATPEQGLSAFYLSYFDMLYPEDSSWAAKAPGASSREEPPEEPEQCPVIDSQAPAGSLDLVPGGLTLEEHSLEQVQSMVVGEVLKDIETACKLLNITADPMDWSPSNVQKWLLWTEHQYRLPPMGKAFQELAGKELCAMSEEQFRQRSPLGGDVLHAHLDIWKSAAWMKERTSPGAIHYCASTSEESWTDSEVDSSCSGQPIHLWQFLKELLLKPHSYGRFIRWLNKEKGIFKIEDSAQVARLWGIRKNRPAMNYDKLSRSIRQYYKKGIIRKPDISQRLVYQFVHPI
In short: as §1

ETV7 = target: T5, ETV7 (Homo sapiens, UniProt Q9Y603 1-341)
T5 sequence: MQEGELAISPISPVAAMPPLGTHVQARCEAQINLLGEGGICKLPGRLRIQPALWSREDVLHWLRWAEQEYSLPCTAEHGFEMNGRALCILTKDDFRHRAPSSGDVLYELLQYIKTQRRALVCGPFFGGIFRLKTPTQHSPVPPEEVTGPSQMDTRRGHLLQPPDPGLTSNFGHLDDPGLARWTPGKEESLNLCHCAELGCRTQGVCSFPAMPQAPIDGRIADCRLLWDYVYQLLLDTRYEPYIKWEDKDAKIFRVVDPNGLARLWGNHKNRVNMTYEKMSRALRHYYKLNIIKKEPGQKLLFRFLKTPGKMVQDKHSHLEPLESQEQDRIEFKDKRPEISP
In short: as §1

ELF5 = target: T6, ELF5 (Homo sapiens, UniProt Q9UKW6-2 1-255)
T6 sequence: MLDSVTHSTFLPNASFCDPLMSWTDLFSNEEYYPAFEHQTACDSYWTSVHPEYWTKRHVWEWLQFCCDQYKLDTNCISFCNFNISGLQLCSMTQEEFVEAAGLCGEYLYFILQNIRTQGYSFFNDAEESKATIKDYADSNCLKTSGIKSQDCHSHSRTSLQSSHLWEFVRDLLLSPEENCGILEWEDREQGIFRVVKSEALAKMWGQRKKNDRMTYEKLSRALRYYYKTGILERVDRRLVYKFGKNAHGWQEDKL
In short: as §1

ETV3 = target: T7, ETV3 (Homo sapiens, UniProt P41162-2 1-143)
T7 sequence: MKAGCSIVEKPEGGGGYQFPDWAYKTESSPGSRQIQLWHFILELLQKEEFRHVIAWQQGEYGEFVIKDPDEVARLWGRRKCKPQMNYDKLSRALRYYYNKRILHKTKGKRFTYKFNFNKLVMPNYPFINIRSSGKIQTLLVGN
In short: as §1

ETV6 = ETV6 (Homo sapiens, UniProt P41212 1-452)
In short: as §1

ETV6, sequence (P41212 whole entry): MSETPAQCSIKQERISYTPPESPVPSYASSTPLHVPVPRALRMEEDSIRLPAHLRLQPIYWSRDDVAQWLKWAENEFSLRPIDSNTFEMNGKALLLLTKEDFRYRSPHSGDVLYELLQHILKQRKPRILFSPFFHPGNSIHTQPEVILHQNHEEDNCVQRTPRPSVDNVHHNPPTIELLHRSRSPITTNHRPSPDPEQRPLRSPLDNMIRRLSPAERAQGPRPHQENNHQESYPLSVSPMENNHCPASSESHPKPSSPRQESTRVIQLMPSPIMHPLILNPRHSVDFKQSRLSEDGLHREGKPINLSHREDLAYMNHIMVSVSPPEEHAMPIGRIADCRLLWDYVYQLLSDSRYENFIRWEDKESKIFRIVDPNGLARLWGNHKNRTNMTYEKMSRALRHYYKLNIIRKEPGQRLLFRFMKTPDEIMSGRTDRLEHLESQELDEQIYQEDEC
ETV1, sequence (P50549 whole entry, the tested form may be a part): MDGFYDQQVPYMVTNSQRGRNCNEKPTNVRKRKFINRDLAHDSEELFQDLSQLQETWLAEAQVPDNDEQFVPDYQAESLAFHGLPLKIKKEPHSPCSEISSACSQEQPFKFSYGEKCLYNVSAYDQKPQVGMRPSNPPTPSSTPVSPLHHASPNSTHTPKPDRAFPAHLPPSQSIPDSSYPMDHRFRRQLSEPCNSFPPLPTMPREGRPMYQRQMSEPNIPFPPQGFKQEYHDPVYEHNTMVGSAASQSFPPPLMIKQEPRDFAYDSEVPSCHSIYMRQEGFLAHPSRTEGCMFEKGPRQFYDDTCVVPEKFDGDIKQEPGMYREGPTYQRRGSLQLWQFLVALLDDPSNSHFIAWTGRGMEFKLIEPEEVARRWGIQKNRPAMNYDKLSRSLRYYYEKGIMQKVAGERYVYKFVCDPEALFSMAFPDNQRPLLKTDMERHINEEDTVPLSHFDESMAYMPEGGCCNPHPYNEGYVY

CTTTAC
binding signal (ETV1): 1.3 fold enrichment (6-mer frequency, TF over GST control) | binding signal (ERF): 1.3 fold enrichment (6-mer frequency, TF over GST control) | binding signal (ETV3L): 1.46 fold enrichment (6-mer frequency, TF over GST control) | binding signal (ETS2): 1.36 fold enrichment (6-mer frequency, TF over GST control) | binding signal (SPDEF): 1.35 fold enrichment (6-mer frequency, TF over GST control) | binding signal (ETV7): 1.38 fold enrichment (6-mer frequency, TF over GST control) | binding signal (ELF5): 1.35 fold enrichment (6-mer frequency, TF over GST control) | binding signal (ETV3): 1.39 fold enrichment (6-mer frequency, TF over GST control) | binding signal (ETV6): 1.41 fold enrichment (6-mer frequency, TF over GST control)
